Growth inhibition data for 95 molecules are collected here from PubChem BioAssay AID504594 (Broad Institute, 2011).

The campaign covered roughly 2,000 compounds. Fewer than 10 were called active. A selection follows. Unmarked numbers belong to inactive results.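 Rule for the calls: active = growth inhibition of at least 75% in every replicate, which also brings the mean inhibition to 75% or more; inconclusive = mean inhibition 75% or more but some replicate under 75%; inactive = the rest.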

This assay in a line: reduced viability of yeast carrying PfHsp90 – S. cerevisiae, BacTiter-Glo luminescence, antimalarial PfHsp90 inhibitor project, primary screen (AID 504594).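 Note: 0% = DMSO neutral control wells and 100% = 20 µM radicicol control wells; higher value means stronger growth inhibition because the sign is flipped.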 Particulars: S. cerevisiae expressing PfHsp90, BacTiter-Glo growth, 48 h; at 9.4 µM; hits give high values.
Turning to `Cc1csc(-c2coc3cc(O)cc(C)c3c2=O)n1`, the growth inhibition was 23.5%.
Turning to `C#CCOc1ccc2c(C)cc(=O)oc2c1`, the growth inhibition was -0.459%.
Take `O=C(Cc1cccc2ccccc12)N1CC[C@@]2(O)CCCC[C@H]2C1`: the growth inhibition was -9.85%.
Take `C/C(NC(=O)c1cccs1)=C1\C(=O)C[C@@H]2[C@H]1C2(C)C`: the growth inhibition is 1.59%.
Regarding `O=C(Oc1cccccc1=O)c1ccccc1`, the growth inhibition is 11%.
For `Fc1cccc(Cc2noc(CN3CCN(c4cnccn4)CC3)n2)c1`, the growth inhibition is -2%.
`Oc1ccc(COCc2ccccc2)c2cccnc12`: the growth inhibition is -6.18%.
As to `COc1ccc(CNC(=O)C2CCCN2C)cc1OC` (stereo not given), the growth inhibition was -16.4%.
Consider `COc1ccc(/C=C2\CC/C(=C\c3ccc(OC)c(OC)c3)C2=O)cc1OC`, for which the growth inhibition is -15.8%.
In the case of `Cc1c2c(nc3c(C)cccc13)OC(C)C2` (stereo not given), the growth inhibition is 8.19%.
Then `COc1ccccc1OCC(=O)O`, with -2.4%; and `Cc1cc(Cl)cc2c1NC(=O)[C@]21[C@@H]2C(=O)N(Cc3ccccc3)C(=O)[C@@H]2[C@@H]2CCCN21`, with 6.75%; and `O=C(CC(NC(=O)OCc1ccccc1)C(=O)O)OCc1ccccc1` (stereo not given), with 0.482%.
Take `COc1ccc(OC)c(-c2oc3ccccc3c(=O)c2O)c1`: the growth inhibition is -8.17%.
Then `COC(=O)CN1C(=S)N(c2ccc(F)cc2)C(=O)C1CC(=O)Nc1ccccc1` (stereo not given), with 9.33%.
For the molecule `COC(=O)c1cc(-c2ccc(OC)c(OC)c2)on1`, the growth inhibition is -8.12%.
Turning to `CC(=O)Oc1ccc(C2OC(=O)c3ccccc3N2C(C)=O)cc1` (stereo not given), the growth inhibition was -6.47%.
In the case of `COc1cc(C(=O)N/C(=C\c2cn(C)c3ccccc23)C(=O)NCCCO)cc(OC)c1OC`, the growth inhibition is 13.5%.
Regarding `Cc1oc(/C=N/NC(=O)CC2(C)OCCO2)cc1Br`, the growth inhibition is -11.1%.
Consider `CC(=O)N1CCN(c2ccc(NC(=O)/C=C/c3ccccc3)cc2)CC1`, for which the growth inhibition was 10.6%.
On to `COc1cccc(N2C(=O)[C@H]3C(C(=O)c4cnccn4)=NN[C@H]3C2=O)c1`, for which the growth inhibition was -1.02%.
As for `CCc1cc2c(=O)c(-c3ccc4c(c3)OCCO4)coc2c(CN2CCCCC2C)c1O` (stereo not given), the growth inhibition was -11.5%.
Turning to `Cc1ccc(CSCC(=O)N2CCCC2)cc1`, the growth inhibition was -5.17%.
`COc1ccc(CCn2c(C)cc3c(c2=O)C(c2ccncc2)C(C#N)=C(N)O3)cc1OC` (stereo not given): the growth inhibition is -3.67%.
Turning to `CC(C)CN1CC(C(=O)O)CC1=O` (stereo not given), the growth inhibition is -3.33%.
Then `CN(C)CCOc1ccc(Cl)cc1C(C)(C)C`, with -0.977%.
Next, `CC(C)(C)NCC(O)COc1ccccc1C(=O)CCc1ccccc1` (stereo not given): -4.71%; `Cc1ccc2c(c1)C1OCCC1C1N2C(=O)C2C(C(=O)O)C3C=CC21O3` (stereo not given): -2.86%.
Consider `CC1CCN(C(=O)Oc2ccccc2)CC1`, for which the growth inhibition was 5.73%.
Take `CC(=O)Nc1ccc(OS(=O)(=O)c2c(C)cc(C)cc2C)cc1`: the growth inhibition is 10.9%.
In the case of `CC(C)N(C(=O)Cc1ccccc1[N+](=O)[O-])C(C)C`, the growth inhibition was 4.35%.
Next, `Cc1ccc2nc3c(cc(C(=O)NCC4CCCO4)c(=N)n3CCCOC(C)C)c(=O)n2c1` (stereo not given): 4.47%; `CC(C)CCNC(=O)[C@H](CC(C)C)NC(=O)[C@H]1O[C@@H]1C(=O)O`: -0.406%; `CC(=O)C1=C(O)C(=O)OC1c1ccc(C)cc1` (stereo not given): 14.7%.
`Oc1c(Cl)cc(Cl)c(Cl)c1Cc1c(O)c(Cl)cc(Cl)c1Cl`: the growth inhibition was 104% (active).
On to `O=C1CC(c2ccc(F)cc2)Cc2nc(NCC3CCCO3)ncc21` (stereo not given), for which the growth inhibition is 6.43%.
With `COc1c2c(nc3occc13)C(CC=C(C)C)(OC)C(O)CC2` (stereo not given), the growth inhibition was 3.58%.
Consider `COc1ccc(CCNC(=O)CC(c2ccccc2)c2cccc(C)c2O)cc1OC` (stereo not given), for which the growth inhibition is -1.09%.
`CC1(c2ccccc2)CC(C)(C)N2C(=O)C(=O)c3cccc1c32` (stereo not given): the growth inhibition is -3.23%.
Next, `O=Cc1ccc(N2CCCCC2)cc1`: -3.18%.
For `O=C1OC(=O)C2C1[C@@H]1CC[C@H]2O1` (stereo not given in full), the growth inhibition was -14%.
On to `Cn1nc(-c2ccccn2)nc2c(=O)n(C)c(=O)nc1-2`, for which the growth inhibition was -12.4%.
Regarding `COc1cc(NC(=O)N[C@@H](Cc2ccccc2)C(=O)O)cc(OC)c1`, the growth inhibition is 5.35%.
Take `CC(=O)NC(NC(=S)N1CCCCCC1)C(Cl)(Cl)Cl` (stereo not given): the growth inhibition was -2.52%.
Consider `COc1cccc(C2CCCN2Cc2nc(CCC(C)C)no2)c1` (stereo not given), for which the growth inhibition was 11.4%.
As to `COc1ccc(C2NC(=O)c3ccccc3N2)cc1OC` (stereo not given), the growth inhibition is -3.61%.
For the molecule `O=C(NCCNc1ccc(Cl)cc1[N+](=O)[O-])c1cccnc1`, the growth inhibition was 1.09%.
With `CCC(C)n1ncn(-c2ccc(N3CCN(c4ccc(OCC5COC(Cn6cncn6)(c6ccc(Cl)cc6Cl)O5)cc4)CC3)cc2)c1=O` (stereo not given), the growth inhibition was -1.74%.
For `CN(Cc1c(C(=O)N(C)Cc2ccccc2)nc2ccccn12)CC1Cc2ccccc2O1` (stereo not given), the growth inhibition is 11.4%.
For `CCOc1ccc(C(=O)C(C)=O)c(OCC)c1`, the growth inhibition is 10.5%.
Regarding `O=C(/C=C/c1ccc(F)cc1)NC(=S)N1CCCCC1c1cccnc1` (stereo not given), the growth inhibition was 4.68%.
For `CCc1nc2ccccc2n1Cc1ccc(OC)c(OC)c1`, the growth inhibition was 2.55%.
Regarding `COC(=O)c1cc(OC)c(OC)cc1NC(=O)CN1C(=O)c2ccccc2C1=O`, the growth inhibition was -14.3%.
With `O=[N+]([O-])c1ccc(O)c2ncccc12`, the growth inhibition is 93.7% (active).
Turning to `CC1(C)NC(C(=O)O)Cc2c1[nH]c1ccccc21` (stereo not given), the growth inhibition was 7.2%.
Then `COc1ccc(C(=O)CCN2CCc3cc(OC)c(OC)cc3C2)cc1`, with 4.16%.
Next, `CC(=O)O[C@H]1C(=O)[C@@]2(C)[C@H]([C@H](OC(=O)c3ccccc3)[C@]3(O)C[C@H](OC(=O)[C@H](O)C(NC(=O)c4ccccc4)c4ccccc4)C(C)=C1C3(C)C)[C@]1(OC(C)=O)CO[C@@H]1C[C@@H]2O` (stereo not given in full): 4.3%; `O=C(NCCc1nc2ccccc2[nH]1)c1cccc(Br)c1`: 2.71%.
Then `C[N+]1(C2CCC3CCCC2C3O)CCCCC1` (stereo not given), with -8.1%.
For the molecule `CCc1cc2c(=O)c(-c3nc(C)cs3)c(CCCC(=O)O)oc2cc1O`, the growth inhibition was -4.53%.
With `Cc1ccc2ncnc(NCCCCCC(=O)O)c2c1`, the growth inhibition is 4.2%.
Then `C=CCc1cccc2cc(C(=O)Nc3ccc(CC(=O)O)cc3)c(=O)oc12`, with -7.68%; and `CC(=O)NC(Cc1c[nH]c2ccccc12)C(=O)N/N=C/c1ccccc1` (stereo not given), with 13.4%; and `COc1c2occc2c(OC)c2c(=O)cc(C(F)(F)C(F)(F)F)oc12`, with -5.37%.
Turning to `N/C(Cc1ccc(Cl)cc1Cl)=N\OC(=O)c1ccc(Br)o1`, the growth inhibition was 30.5%.
Then `COc1ccc(C(=O)[C@H]2[C@H]3C(=O)N(c4ccccc4)C(=O)[C@H]3C3C=CC=NN32)cc1` (stereo not given in full), with 15.9%.
In the case of `COc1ccc(CCN2C(=O)CSC2c2ccc(OC)c(OC)c2)cc1OC` (stereo not given), the growth inhibition is 2.57%.
As to `CC12CCC(C(=O)NCc3ccccn3)(OC1=O)C2(C)C` (stereo not given), the growth inhibition was -9.47%.
For `O=C(NCc1ccco1)/C(=C\C=C\c1ccccc1)NC(=O)c1ccccc1Br`, the growth inhibition was -0.463%.
For `Cn1c(SCC(=O)c2ccccc2)nnc1-c1ccncc1`, the growth inhibition was 0.861%.
Then `Cc1ccccc1NC(=O)NCCc1c[nH]c2ccccc12`, with 17.7%; and `O=C(O)CCCCCN=C1CCc2ccccc2N1`, with 0.535%.
Next, `COCc1cc(=O)[nH]c(/N=C(\N)Nc2ccc(Oc3ccccc3)cc2)n1`: -12.9%; `Cc1ccc(CN2CCN(Cc3cn[nH]c3C3CCCCC3)CC2CCO)cc1` (stereo not given): -25.7%; `N/C(=N\OC(=O)CCCOc1ccc(Cl)cc1Cl)c1ccncc1`: -2.92%.
Next, `CC1(C)Oc2ccc(C#N)cc2[C@@H](N2CCCC2=O)[C@@H]1O`: 7.78%; `CCNC(=S)N1CCN(CCN2C(=O)c3cccc4cccc(c34)C2=O)CC1`: 2.01%; `O=C(CN1CC[n+]2c(-c3cccs3)csc21)c1ccc(Br)cc1`: -7.32%.
In the case of `CC(=O)OCC(OC(C)=O)C(OC(C)=O)C(OC(C)=O)C(=O)Nc1cccc(C)c1` (stereo not given), the growth inhibition is -0.0548%.
Consider `Cc1ccc(OCCCCn2ccnc2C)c(C)c1`, for which the growth inhibition was -3.77%.
`CCOC(=O)n1c(=O)oc2ccccc21`: the growth inhibition was -13.3%.
Consider `O=C(Cc1ccccc1[N+](=O)[O-])NCc1ccncc1`, for which the growth inhibition is 15%.
For the molecule `Cc1ccc(C2CC(c3cccs3)=NN2C(=O)c2ccco2)o1` (stereo not given), the growth inhibition is 6.03%.
Then `COc1cccc(N2CC34C=CC(O3)C(C(=O)O)C4C2=O)c1` (stereo not given), with -1.36%.
Then `NC(N)=NC(N)=Nc1ccc2ccccc2c1`, with -11.6%; and `CC(C)(C)C(=O)NCCCNc1ccc([N+](=O)[O-])cc1`, with 4.14%; and `CCc1cc2c(C)cc(=O)oc2cc1OC(=O)C1CCCN1C(=O)OC(C)(C)C` (stereo not given), with 5.63%.
Regarding `CC(=O)c1c(C)[nH]c(C(=O)OCc2ccccc2)c1C`, the growth inhibition is -16%.
With `O=CNC1CCCc2c1[nH]c1ccc(Cl)cc21` (stereo not given), the growth inhibition is -7.59%.
Consider `COc1cccc(C2CC(=O)C3=C(C2)Nc2ccccc2N(C(=O)CCC(=O)O)C3c2ccc(F)cc2)c1` (stereo not given), for which the growth inhibition was 3.39%.
As to `COc1ccc2[nH]c3c(c2c1)CCn1c-3nc2ccccc2c1=O`, the growth inhibition was 0.118%.
Turning to `CC(C)NC(=O)C1(c2ccccc2)CCOCC1`, the growth inhibition was -8.01%.
On to `COc1ccc(-c2[nH]ncc2C=O)cc1OC`, for which the growth inhibition is 7.91%.
For the molecule `COc1ccc(C(=O)Nc2ncc3c(n2)CC(C)CC3=O)cc1` (stereo not given), the growth inhibition is -12.5%.
As to `CC(=O)N1CCN(c2ccc(OC[C@H]3CO[C@](Cn4ccnc4)(c4ccc(Cl)cc4Cl)O3)cc2)CC1`, the growth inhibition was 94.4% (active).
